About 240 (18%) of roughly 1,300 compounds were called active. Not shown: some 8% with an inconclusive outcome. The rule behind the calls is not given here. These entries were drawn from the full list. Where a call stands in place of a potency, no number is given. Potency and affinity values are given separately.

The assay in a line: HepG2 cell cytotoxicity, dose response, cytotoxicity control, cherry-picked samples (AID 1159577). Conditions: HepG2 cytotoxicity counterscreen, plate reader; series mostly up to 19.5 µM. Background: The purpose of a counterscreen is to sort out artefacts and off-target activity.
As for `COc1ccc2c3c([nH]c2c1)[C@H](CO)N(Cc1ccc(F)cc1)CC31CCN(C(C)=O)CC1`, the outcome was inactive.

`CNC[C@H]1Oc2ncc(-c3ccc(OC)cc3)cc2C(=O)N([C@H](C)CO)C[C@H]1C`: the molecule was called inactive. Regarding `C[C@@H]1CN([C@@H](C)CO)C(=O)c2cc(NC(=O)Nc3ccc4c(c3)OCO4)ccc2O[C@H]1CN(C)C(=O)Nc1cccc2ccccc12`, the outcome was inactive. Consider `C[C@H]1CN([C@@H](C)CO)S(=O)(=O)c2ccc(C#Cc3ccncc3)cc2O[C@H]1CN(C)S(=O)(=O)c1ccc(F)cc1`, for which the outcome was inactive. Consider `COc1cccc(NC(=O)N(C)C[C@@H]2Oc3cc(C#Cc4ccc(F)cc4)ccc3S(=O)(=O)N([C@H](C)CO)C[C@@H]2C)c1`, for which the result was inactive. As for `COc1ccc(NC(=O)N(C)C[C@H]2Oc3cc(C#CCC(C)C)ccc3S(=O)(=O)N([C@H](C)CO)C[C@H]2C)cc1`, the molecule was called inactive.

With `COc1cccc(NC(=O)N(C)C[C@@H]2Oc3cc(C#Cc4ccc(F)cc4)ccc3S(=O)(=O)N([C@@H](C)CO)C[C@@H]2C)c1`, the molecule was called inactive.

For the molecule `CC(C)CC#Cc1ccc2c(c1)O[C@H](CN(C)S(=O)(=O)c1ccc(F)cc1)[C@@H](C)CN([C@@H](C)CO)S2(=O)=O`, the molecule was called inactive. In the case of `C[C@@H]1CN([C@@H](C)CO)S(=O)(=O)c2ccc(/C=C/c3ccccc3)cc2O[C@H]1CN(C)C(=O)C1CC1` it was “inactive”.

With `COc1ccccc1S(=O)(=O)N(C)C[C@@H]1Oc2cc(C#CCC(C)C)ccc2S(=O)(=O)N([C@@H](C)CO)C[C@H]1C`, the result was inactive. Next, `C[C@@H]1CN([C@@H](C)CO)S(=O)(=O)c2ccc(/C=C/c3ccccc3)cc2O[C@H]1CN(C)Cc1cccnc1`: “inactive”. As to `COc1ccccc1S(=O)(=O)N(C)C[C@@H]1Oc2cc(C#CCC(C)C)ccc2S(=O)(=O)N([C@@H](C)CO)C[C@@H]1C`, the outcome was inactive. In the case of `CCCC(=O)N1CCC2(CC1)CN[C@@H](CO)c1[nH]c3cc(OC)ccc3c12`, the result was inactive. Turning to `N#C[C@@H]1[C@H](c2ccccc2C2=CCCCC2)[C@@H](CO)N1S(=O)(=O)c1ccccc1`, the result was inactive. Consider `COc1ccc(C#Cc2ccc3c(c2)[C@@H]2[C@@H](CCN2C(=O)C2CC2)[C@H](CO)N3)cc1`, for which the molecule was called inactive. As for `COCC(=O)N1CC2(C1)CN(Cc1cccc(Cl)c1)[C@@H](CO)c1[nH]c3cc(OC)ccc3c12`, the outcome was inactive. As for `CCC(=O)Nc1ccc2c(c1)OC[C@H](C)N(Cc1ccccn1)C[C@H](C)[C@H](OC)CN(C)C2=O`, the molecule was called inactive. Turning to `CN(C)CC#Cc1cccc(-c2nc(C(=O)N[C@@H]3CCN(Cc4ccccc4)C3)cc3c2[C@H](CCO)N(S(=O)C(C)(C)C)C3)c1` (stereo partly drawn), the call was inactive. Take `COc1ccc(C#Cc2ccc3c(c2)O[C@@H](CN(C)S(=O)(=O)c2ccccc2F)[C@@H](C)CN([C@@H](C)CO)S3(=O)=O)cc1`: the molecule was classed as inactive. With `COc1ccc2c3c([nH]c2c1)[C@H](CO)N(Cc1cc(F)ccc1F)CC31CCN(C(C)=O)CC1`, the call was inactive. `CN1C[C@H]2[C@@H](c3ccccc31)[C@H](CO)N2Cc1ccccc1F`: the call was inactive. As to `COc1cccc(NC(=O)N2[C@@H](CO)[C@@H](c3ccccc3)[C@@H]2CNCC(C)C)c1`, the result was inactive.

Regarding `C[C@@H]1CN([C@H](C)CO)S(=O)(=O)c2ccc(-c3ccncc3)cc2O[C@H]1CN(C)Cc1ccc(Oc2ccccc2)cc1`, the result was inactive. For `Cc1ccc(-c2ccc3c(c2)O[C@@H](CN(C)Cc2cccnc2)[C@@H](C)CN([C@@H](C)CO)S3(=O)=O)cc1`, the molecule was called inactive. As to `C[C@H](CO)N1C[C@H](C)[C@H](CN(C)C(=O)Nc2cc(F)ccc2F)Oc2cc(/C=C/c3ccccc3)ccc2S1(=O)=O`, the molecule was called inactive. In the case of `C[C@H](CO)N1C[C@H](C)[C@H](CN(C)C(=O)Nc2ccc(F)cc2)Oc2cc(/C=C/c3ccccc3)ccc2S1(=O)=O` it was “inactive”.

Consider `CCS(=O)(=O)N1CCC2(CC1)CN(Cc1ccc3c(c1)OCO3)[C@H](CO)c1[nH]c3cc(OC)ccc3c12`, for which the molecule was classed as inactive. In the case of `CCC(=O)N1[C@H](CO)[C@@H](c2ccccc2-c2cccc(C)c2)[C@@H]1C#N` it was “inactive”; in that of `COc1ccccc1CNC(=O)C[C@H]1C[C@@H]2c3cc(NC(=O)Nc4ccc(C(F)(F)F)cc4)ccc3O[C@@H]2[C@@H](CO)O1`, “inactive”.

As to `CO[C@H]1CN(C)C(=O)c2cc(NC(=O)C3CC3)ccc2OC[C@H](C)N(Cc2cccc(F)c2)C[C@H]1C`, the molecule was called inactive. Consider `O=C(c1ccccc1)N1CC[C@@H]2[C@@H](CO)Nc3ccc(-c4ccc(F)cc4)cc3[C@@H]21`, for which the result was inactive.

Regarding `COc1ccc(C#Cc2ccc3c(c2)O[C@@H](CN(C)C(=O)Nc2cccc(OC)c2)[C@@H](C)CN([C@@H](C)CO)S3(=O)=O)cc1`, the molecule was called inactive. For `Cc1ccccc1S(=O)(=O)N1[C@H](CO)[C@@H](c2ccc(C#CC3CCCCC3)cc2)[C@@H]1C#N`, the result was inactive. In the case of `COCC(=O)N1CC2(C1)CN(Cc1cc(F)ccc1F)[C@H](CO)c1[nH]c3cc(OC)ccc3c12` it was “inactive”; in that of `CO[C@@H]1CN(C)C(=O)c2ccc(NC(=O)c3nc4ccccc4s3)cc2OC[C@H](C)N(Cc2cccnc2)C[C@@H]1C`, “inactive”; in that of `CO[C@@H]1CN(C)C(=O)c2ccc(NC(=O)c3nc4ccccc4s3)cc2OC[C@H](C)N(Cc2ccncc2)C[C@@H]1C`, “inactive”. As for `CO[C@@H]1CN(C)C(=O)c2cc(NC(=O)c3nc4ccccc4s3)ccc2OC[C@@H](C)N(Cc2ccccc2)C[C@H]1C`, the molecule was called inactive. In the case of `CO[C@@H]1CN(C)C(=O)c2ccc(NC(=O)c3nc4ccccc4s3)cc2OC[C@@H](C)N(Cc2cccnc2)C[C@H]1C` it was “inactive”; in that of `CC(=O)N1CC[C@@H]2[C@@H](CO)Nc3ccc(C#Cc4ccccc4F)cc3[C@@H]21`, “inactive”. With `C/C=C/c1ccc([C@@H]2[C@@H](CO)N(CC3CCCC3)C23CN(S(=O)(=O)CC)C3)cc1`, the result was inactive. Take `COc1ccccc1CN1C[C@@H](C)[C@H](OC)CN(C)C(=O)c2ccc(NC(=O)Nc3ccccc3OC)cc2OC[C@H]1C`: the outcome was inactive. Consider `C[C@@H]1CN([C@H](C)CO)C(=O)c2cccc(NC(=O)CCCCCC(=O)Nc3ccccc3N)c2O[C@@H]1CN(C)S(=O)(=O)c1ccccc1`, for which the molecule was called inactive. Consider `Cc1ccccc1S(=O)(=O)N1[C@H](C#N)[C@@H](c2ccc(C#CC3CC3)cc2)[C@@H]1CO`, for which the outcome was inactive.

The values are drawn from PubChem BioAssay AID1159577 (Broad Institute, 2015).
